# Pf growth 48h: Primary qHTS for delayed death inhibitors of the malarial parasite plastid, 48 hour incubation. P. falciparum luciferase growth in erythrocytes, 48 h. Potency, µM (doses to about 28.7 µM), inactives show at the top dose activity change, negative = inhibition, hits mostly inhibitors. 5.9% of 310,000 active. AID 504832, 2011; also: % is scaled to controls: 0 for no effect and ±100 for the full control effect
#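 Cell-based growth assay: transgenic P. falciparum expressing firefly luciferase, cultured in red cells within RPMI 1640 containing 0.5% w/v Albumax, 24 mM bicarbonate and gentamycin. A drop in luciferase activity indicates inhibition.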
# AmpC no deterg: qHTS Inhibitors of AmpC Beta-Lactamase (assay without detergent) | P00811 | 0.52% of 330,000 active | Potency, µM (top dose mostly 57.1 µM), inactives show at the highest dose activity change, negative = inhibition, hits mostly inhibitors | AmpC nitrocefin hydrolysis, absorbance 480 nm, 0.0001% Triton;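 also: plate controls were no compound for no effect and no enzyme for full effect; nearly all actives have a fitted effect of over 20% in size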
# Target sequence (P00811 whole entry, looked up): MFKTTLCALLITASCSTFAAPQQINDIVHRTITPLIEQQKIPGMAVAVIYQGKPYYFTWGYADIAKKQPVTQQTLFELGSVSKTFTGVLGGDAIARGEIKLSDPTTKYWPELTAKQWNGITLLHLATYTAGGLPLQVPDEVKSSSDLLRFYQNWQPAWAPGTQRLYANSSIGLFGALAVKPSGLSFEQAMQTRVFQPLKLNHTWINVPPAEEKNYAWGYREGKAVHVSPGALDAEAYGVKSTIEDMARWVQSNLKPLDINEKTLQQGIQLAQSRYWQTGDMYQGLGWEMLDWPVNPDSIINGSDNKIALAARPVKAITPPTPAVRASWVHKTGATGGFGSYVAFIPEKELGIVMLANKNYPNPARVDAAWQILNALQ
#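 AmpC (5.3 nM in the dispensed reagent) in 20 mM phosphate pH 7.0 with 0.01% (detergent screen) or 0.0001% Triton X-100 was preincubated with compounds for 15 min at room temperature. Nitrocefin was then added from an 800 uM solution, and hydrolysis was followed at 480 nm.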
# AmpC inh detg: qHTS Inhibitors of AmpC Beta-Lactamase (assay with detergent); 0.041% of 370,000 active; P00811; Potency, µM (top dose mostly 114 µM), for inactives: top-dose activity change, negative = inhibition, hits mostly inhibitors; AmpC hydrolysis of nitrocefin, absorbance 480 nm, 0.01% Triton; AID 485294, 2010;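 also: 0% = no-compound wells and -100% = no-enzyme wells; nearly all actives have a fitted effect of over 25% in size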
#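 AmpC (5.3 nM in the dispensed reagent) in 20 mM phosphate pH 7.0 with 0.01% (detergent screen) or 0.0001% Triton X-100 was preincubated with compounds for 15 min at room temperature. Nitrocefin was then added from an 800 uM solution, and hydrolysis was followed at 480 nm.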
# Pf growth 96h: Primary qHTS for delayed death inhibitors of the malarial parasite plastid, 96 hour incubation; P. falciparum luciferase reporter growth, 96 h; Potency, µM (doses to about 28.7 µM), for inactives: at the top dose activity change, negative = inhibition, actives largely listed as inhibitors; 6.9% of 320,000 active; AID 504834, 2011; also: % is scaled to controls: 0 for no effect and ±100 for the full control effect
#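 Delayed-death screen, second-generation endpoint: infected erythrocytes, 2% hematocrit, 0.05% parasitemia final; 96 hours at 37 C, 5% CO2; luciferase detection reagent; luminescence decrease equals reduced growth.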
# SARS PLpro yeast: qHTS of Yeast-based Assay for SARS-CoV PLP | S. cerevisiae expressing SARS-CoV PLpro, growth rescue | Potency, µM (series often up to 32.9 µM), inactives show at the top dose activity, positive = growth rescue, actives largely listed as activators | 0.19% of 330,000 active | AID 485353, 2010; calls by dose curve; also: 0% is about no effect; nearly all actives have a fitted effect of over 55% in size
# Sm TGR inh: qHTS Assay for the Inhibitors of Schistosoma Mansoni Peroxiredoxins; purified TGR, DTNB reduction, TNB absorbance 405 nm; Potency, µM (series often up to 114 µM), without a hit: at the top dose activity change, negative = inhibition, hits mostly inhibitors; 3% of 360,000 active; also: % is scaled to controls: 0 for no effect and ±100 for the full control effect; nearly all actives have a fitted effect of over 60% in size
#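 TGR 20 nM + NADPH 100 uM (dispensed conc.), cpd preinc 15 min RT; start with NADPH (500 uM addition) then DTNB (15 mM addition). Kinetic TNB absorbance, 405 nm filter. Four-parameter Hill fit across titration.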
# The depositor's hits bear a star; ? = inconclusive; nt = no result given; [ ] = remark or other dose. Only some compounds are listed: those with a hit (about 12% of all), similar ones and a draw of the others. Unless noted, calls follow the shape of the dose curve; as a rule, active = well fitted curve in the direction sought with a large enough effect; inconclusive = small, poorly fitted or top-dose-only effect, or another doubt; inactive = no such curve, though single readings can be large; an effect the other way counts as inactive or inconclusive. Potency is read from the fitted curve at half-maximal effect.
SMILES,Pf growth 48h,AmpC no deterg,AmpC inh detg,Pf growth 96h,SARS PLpro yeast,Sm TGR inh
COC(=O)c1ccccc1NC(=O)C1CCN(c2ncnc3c2nc2n3CCCCC2)CC1,-7%,167%,0%,6%,-12%,-3%
COc1cccc(N2CCN(C(=O)C3CCC(=O)N(C4CCCCCC4)C3)CC2)c1 (stereo not given),8.3µM*,192%,1%,?,4%,-7%
CCN(CC)c1ccc(C(=O)NNC(=O)CCNC(=O)c2ccccc2)cc1,3%,-11%,?,?,1%,2%
COC(=O)CSc1nnc(CSc2nc(C)cc(C)n2)n1Cc1ccco1,20%,22%,-1%,nt,12%,40µM*
O=C1CS/C(=N/N=C2C3CC4CC(C3)CC2C4)N1,6%,-10%,-12%,13µM*,-11%,5%
COc1ccccc1NC(=O)Cn1cnc2sc(C)c(S(=O)(=O)N3CCCCC3)c2c1=O,-22%,-20%,-9%,0.52µM*,?,-13%
Cc1ccc(SCC(=O)OCC(=O)NC2(C#N)CCCCC2)cc1,23%,2%,-4%,15%,nt,0%
Cn1cccc1Cc1nnc(SCC(=O)Nc2ccccc2F)n1-c1ccc(F)cc1,13µM*,21%,?,?,-10%,?
O=C(CCCn1c(=O)c2ccccc2n(Cc2cccc(Cl)c2)c1=O)NCCc1ccc(Cl)cc1,nt,nt,-6%,nt,nt,9%
COc1ccc(CN2C(=O)C(NC(=O)c3ccc(C)cc3)(C(F)(F)F)N=C2c2ccccc2)cc1 (stereo not given),nt,nt,0%,nt,nt,-2%
CC(C)CN1C(=O)c2ccc(NC(=O)c3cccs3)cc2C1=O,8.3µM*,-40%,-6%,nt,0%,13%
O=C(Nc1nc(-c2ccc(Cl)s2)cs1)c1ccccc1,nt,-48%,-7%,9.3µM*,-8%,-5%
CC(C)Oc1ccc(C2CC(=O)NC2=O)cc1 (stereo not given),24%,-7%,2%,4.1µM*,-2%,-20%
CCCCN1C(=O)c2ccc(C(=O)NCc3ccco3)cc2C1=O,-2%,-4%,6%,-22%,?,-4%
Cc1ccc(C)c(NC(=O)c2cc3ccccn3n2)c1,112%,4.5µM*,?,33%,-5%,-2%
COc1ccc(-c2[nH]c(-c3cccc(OC)c3)nc2SCC(=O)NCc2ccco2)cc1,?,10µM*,-15%,?,-16%,-2%
Cc1ccc(CNCc2ccco2)cc1,-2%,-2%,-15%,?,4%,?
N#C/C(=C/c1ccc(N2CCOCC2)o1)C(=O)NC1CCCCC1,?,3%,3%,211%,1%,32µM*
Cc1ccc(S(=O)(=O)N2CCCCC2)cc1NC(=O)CN1CC=C(c2ccccc2)CC1,?,29%,-14%,10µM*,5%,1%
O=C(Nc1ccc(SC(F)F)cc1)c1cc(-c2ccncc2)nc2ccccc12,?,0%,-1%,5.2µM*,-1%,-2%
CCCN1CCC(N(CCc2ccccc2)Cc2ccccc2)CC1,?,7%,-12%,12µM*,0%,5%
COc1cccc(Cn2c(CNS(=O)(=O)c3ccc(F)c(Cl)c3)nc3cccnc32)c1,nt,nt,0%,nt,nt,14%
CCCNC(=O)CC1C(=O)N(Cc2ccccc2)C(C)c2nc3ccccc3n21 (stereo not given),-15%,5%,-2%,24%,0%,5%
CC1=Nc2cc(C(=O)NCCCN3CCOCC3)ccc2Sc2c(C)ccc(C)c21,?,178%,-11%,-6%,-15%,-12%
COc1ccccc1NC(=S)NCc1ccco1,13%,-7%,-4%,nt,-9%,35µM*
SMILES,Pf growth 48h,AmpC no deterg,AmpC inh detg,Pf growth 96h,SARS PLpro yeast,Sm TGR inh
CC(=O)N1c2ccc(S(=O)(=O)N3CCCCCC3)cc2CC1C(=O)NCc1cccc(C)c1 (stereo not given),nt,nt,12%,nt,nt,1%
O=C(CN1CCc2ccccc2C1)Nc1ccccc1C(=O)NC1CC1,-26%,-17%,-5%,?,-2%,-13%
O=C(c1ccco1)N(CCC(c1ccccc1)c1ccco1)Cc1ccco1 (stereo not given),?,-21%,-8%,?,-9%,10µM*
CCCCCCCN1C2=NCCCN2c2ccccc21,2.9µM*,19%,0%,-4%,-3%,1%[57.1 µM]
CC(C)Sc1nc2sc3c(c2c(=O)n1Cc1ccccc1)CCCC3,nt,nt,17%,nt,nt,8%
CCOc1cc(/C=N/NC(=O)c2cc(C)n(-c3ccc(F)cc3)c2C)ccc1O,0%,?,-7%,-27%,-1%,56µM*
COc1cc(NC(=O)CCc2nnc3ccc(N4CCCC4)nn23)cc(OC)c1OC,?,16%,-4%,?,1%,-7%
Cc1cccc(C)c1-n1ncc(C(=O)NCCCN2CCC(C)CC2)c1C1CCN(C(=O)OC(C)(C)C)CC1,nt,nt,18%,nt,nt,1%
COc1ccc(/C=N/NC(=O)c2ccco2)cc1OCc1ccccc1,8.3µM*,-22%,-13%,?,0%,-3%
CCCC(O)(CCN1CCOCC1)c1ccc(Br)cc1 (stereo not given),-1%,40%,-8%,?,9%,?
C#CCOCCOCCOCCNc1nc(N2CCN(C(=O)CCCCCCCCCCNC(=O)[C@H](CO)n3cc(CCCCCN)nn3)CC2)nc(N2CCN(C(=O)CCCCCCCCCCNC(=O)[C@H](CCCN=C(N)N)n3cc(C[C@@H](C)CC)nn3)CC2)n1,3.3µM*,269%,4%,2.6µM*,3%,45µM*
COc1cc(S(=O)(=O)N(Cc2ccccn2)Cc2ccccc2Cl)ccc1-n1cnnn1,-57%,55%,0%,?,-8%,2%
Oc1ccccc1-c1n[nH]c(=S)n1Cc1ccccc1,-7%,-24%,4%,17%,-3%,-10%
O=C(OCC(=O)N1CCc2ccccc2C1)c1cccs1,1.5µM*,-15%,2%,-7%,0%,-3%
CC(C)(C)OC(=O)C[C@H]1C/C=C\C[C@H](CC(=O)NCCO)C(=O)N2CCC[C@@H]2COC1=O,nt,9%,nt,nt,8%,nt
CC(C)(COP(=O)(O)OP(=O)(O)OC[C@H]1O[C@@H](n2cnc3c(N)ncnc32)[C@H](O)[C@@H]1OP(=O)(O)O)C(O)C(=O)NCCC(=O)NCCS (stereo not given in full),31%,nt,nt,83%,nt,nt
Cc1ccccc1NC(=O)CCCn1nc(C)c2c(C)n(-c3ccccc3)nc2c1=O,-12%,2%,-13%,?,0%,0%
COc1ccc(OC)c(N/C(=N/c2nc(C)cc(C)n2)NC(C)=O)c1,11%,-13%,?,11%,0%,3%
